Assay results as given in PubChem BioAssay (NCATS).
Results filed as inconclusive are left out. Calls of active or inactive are those of the source. Calls follow the shape of the dose curve; as a rule, active = well fitted inhibition curve with a large enough effect; inconclusive = small, poorly fitted or top-dose-only effect; inactive = no such curve, though single readings can be large or run the other way.

biological target: Rap guanine nucleotide exchange factor 4 (Homo sapiens) (UniProt Q8WZA2); assay: Confirmatory qHTS for antagonist of cAMP-regulated guanine nucleotide exchange factor 4 (EPAC2) (AID 1645885); details: EPAC2 Rap1B-BODIPY-GDP exchange fluorescence, biochemical; series mostly up to 12.7 µM; activity change, negative = inhibition: at the top concentration; also: nearly all actives have a fitted effect of over 25% in size
% is scaled to controls: 0 for no effect and ±100 for the full control effect; potency is read from the fitted curve at half-maximal effect.

Rap guanine nucleotide exchange factor 4 (Homo sapiens), sequence (Q8WZA2 whole entry, looked up): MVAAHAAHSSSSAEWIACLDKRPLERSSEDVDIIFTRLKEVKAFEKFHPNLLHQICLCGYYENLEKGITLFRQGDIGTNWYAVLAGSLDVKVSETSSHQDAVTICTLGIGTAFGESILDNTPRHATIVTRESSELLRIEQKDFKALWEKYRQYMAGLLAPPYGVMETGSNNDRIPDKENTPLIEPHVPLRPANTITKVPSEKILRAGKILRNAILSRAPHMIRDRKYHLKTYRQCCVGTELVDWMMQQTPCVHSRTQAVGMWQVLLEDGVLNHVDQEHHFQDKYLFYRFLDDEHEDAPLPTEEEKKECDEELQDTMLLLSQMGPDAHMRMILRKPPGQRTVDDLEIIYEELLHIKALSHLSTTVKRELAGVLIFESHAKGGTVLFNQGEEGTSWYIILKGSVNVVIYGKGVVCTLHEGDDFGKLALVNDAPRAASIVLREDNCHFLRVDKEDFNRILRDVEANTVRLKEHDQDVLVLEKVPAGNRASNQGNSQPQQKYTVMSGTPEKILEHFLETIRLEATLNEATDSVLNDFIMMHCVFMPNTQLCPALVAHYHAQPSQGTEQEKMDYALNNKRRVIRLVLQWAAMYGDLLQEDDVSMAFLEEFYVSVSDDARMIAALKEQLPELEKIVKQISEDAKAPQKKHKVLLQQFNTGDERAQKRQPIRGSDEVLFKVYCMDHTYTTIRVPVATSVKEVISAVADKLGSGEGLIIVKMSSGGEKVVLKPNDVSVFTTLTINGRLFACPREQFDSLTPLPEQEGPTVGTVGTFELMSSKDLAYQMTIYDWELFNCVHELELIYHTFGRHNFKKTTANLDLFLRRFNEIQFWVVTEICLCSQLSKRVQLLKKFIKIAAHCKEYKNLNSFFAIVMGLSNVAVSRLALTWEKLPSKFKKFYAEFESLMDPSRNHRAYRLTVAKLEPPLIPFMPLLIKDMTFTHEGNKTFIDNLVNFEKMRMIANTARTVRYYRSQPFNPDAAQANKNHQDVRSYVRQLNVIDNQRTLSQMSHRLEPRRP

Potency, active:
CCCN1CC=C2C(C#N)=C(N)C(C#N)(C#N)C(c3cccc(OC)c3OC)C2C1 (stereo unspecified) 12 µM
CC(=O)/C(=N\Nc1ccccc1)Sc1cccc2cccnc12 84.9 µM
CC(C)(C)c1ccc(-n2nc(C#N)c(Cl)cc2=O)cc1 0.338 µM

Activity change, negative = inhibition, inactive:
CCCN(CCC)c1ccc(/C=C/c2ccnc3ccccc23)cc1 138% [at 114 µM]
COc1ccc2c(c1)C(=O)CCC2c1ccccc1 (stereo unspecified) 36.5% [at 114 µM]
N#CC(C#N)=C1C=C2C=C(N3CCCCCC3)CCC2CC1 (stereo unspecified) 238% [at 114 µM]
Cc1ccc(N=Cc2c(O)n(-c3nccs3)c(=O)c3ccccc23)c(C)c1 16.1%
CCOC(=O)c1ccc2[nH]cc(C(C)=O)c(=O)c2c1 -1.84% [at 114 µM]
CN(C)c1ccc(-c2cc3ccccc3c(=O)o2)cc1 -4.71% [at 114 µM]
CN(C)c1ccc(/C=C/c2ccnc3c(Cl)cccc23)cc1 -14.3% [at 114 µM]
Cc1cc(N(C)C)c(C)cc1/C=C/c1ccnc2ccccc12 14.1% [at 114 µM]
N#C/C(=C\c1ccc(Sc2ccc(Cl)cc2)o1)c1nc2ccccc2[nH]1 -9.7% [at 114 µM]
COc1ccc(-c2csc3nc(C)nc(N4CCCCC4)c23)cc1OC 61.7% [at 114 µM]
CN(C(=O)c1cc2c(cc1Br)OCO2)c1cccc2ccccc12 41% [at 114 µM]

outcome, inactive:
CNC(=O)c1csc(Cc2c(Cl)sc3ccc(Cl)cc23)n1
C=Cc1ccc(CC2(C)C(=O)Nc3ccc(-c4cccnc4)cc32)cc1 (stereo unspecified) inactive; activator; fitted 11.9955 uM
